Hits are enriched below; roughly 3.5% of the tested compounds scored in any of these assays.
MITF inh – inhibitors of human MITF | O75030 | 650,000 tested, 0.91% active | AID 1259374 | inhibition, % at 2.6 µM | AlphaScreen MITF homodimerization, bead proximity signal; in the data active = inhibition above about 50%
GPR151 activ – activates the human receptor GPR151 | Q8TDV0 | 650,000 tested, 1% active | activation, % at 11.2 µM | PathHunter beta-arrestin GPR151 cells, luminescence; in the data active = activation above about 4.9%
FBW7 act – human FBW7 E3 ligase activation, primary screen; 650,000 tested, 0.13% active; AlphaScreen FBW7–phospho-cyclin E peptide binding, activator screen; normalized activity (activation), % at 26.1 µM; Q969H0; in the data active = normalized activity above about 1.9%;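 also: purified mutant Fbw7 with reduced substrate affinity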
Target sequence (Q969H0 whole entry, looked up): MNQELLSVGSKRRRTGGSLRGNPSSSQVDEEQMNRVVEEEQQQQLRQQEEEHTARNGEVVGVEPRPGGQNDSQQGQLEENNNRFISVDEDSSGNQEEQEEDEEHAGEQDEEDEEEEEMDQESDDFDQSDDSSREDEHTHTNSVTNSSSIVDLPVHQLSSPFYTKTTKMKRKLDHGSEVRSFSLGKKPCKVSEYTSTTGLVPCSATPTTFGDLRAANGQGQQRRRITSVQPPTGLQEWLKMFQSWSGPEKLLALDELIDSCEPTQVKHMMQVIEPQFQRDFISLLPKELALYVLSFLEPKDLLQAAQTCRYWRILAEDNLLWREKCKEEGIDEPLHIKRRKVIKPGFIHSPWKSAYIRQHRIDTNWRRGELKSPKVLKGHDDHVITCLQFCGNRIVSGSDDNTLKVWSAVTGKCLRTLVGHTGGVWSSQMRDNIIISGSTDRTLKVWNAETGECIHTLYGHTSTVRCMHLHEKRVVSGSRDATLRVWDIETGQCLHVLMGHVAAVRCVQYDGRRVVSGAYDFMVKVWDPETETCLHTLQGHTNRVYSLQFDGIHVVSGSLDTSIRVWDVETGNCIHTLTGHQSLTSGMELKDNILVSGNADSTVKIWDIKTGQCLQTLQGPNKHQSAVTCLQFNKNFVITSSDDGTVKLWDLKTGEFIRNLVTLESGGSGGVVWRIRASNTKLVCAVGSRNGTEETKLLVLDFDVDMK
TEAD-YAP block – TEAD-YAP interaction inhibition; HEK-TIYL cells, TEAD-Gal4/YAP UAS-luciferase luminescence; inhibition, % at 9.12 µM; 640,000 tested, 1.4% active; in the data active = inhibition above about 32%
A number is an active result; - = inactive.

SMILES	MITF inh	GPR151 activ	FBW7 act	TEAD-YAP block
O=C(COc1ccccc1-c1ccccc1)NN=C1CCCC1	-	-	-	61
O=C(Nc1ccc2c(c1)CN(S(=O)(=O)c1cccnc1)CC2)c1ccccc1Cl	-	-	-	46
C=CCn1c(SCC(=O)Nc2ccc(C)c([N+](=O)[O-])c2)nnc1-c1ccccc1O	-	-	-	-
Cc1nc2c(ccc3nc(NC(=O)CCc4ccccc4)sc32)s1	-	-	-	48
CC(C)C(NC(=O)CN(c1ccccc1Br)S(C)(=O)=O)C(C)C	-	-	2.4	-
CN1CCCC(OC(=O)c2cc(Cl)ccc2Cl)C1 (stereo unspecified)	-	-	-	-
Cc1cccc(-c2c(C#N)cnc3cc(C)nn23)c1	-	-	-	33
Cc1ccc2c(c1)C(c1ccccc1)CC(C)N2C(=O)c1ccco1 (stereo unspecified)	-	-	-	50
Cc1cccc(Nc2ncnc3sc4c(c23)CCCC4)c1	-	-	-	-
O=C(CSc1nc2[nH]ncc2c(=O)n1-c1ccccc1)Nc1ccc2c(c1)OCCO2	-	-	-	50
Cc1ccccc1Oc1nc2c(C)cccn2c(=O)c1/C=C(\C#N)C(=O)NCC1CCCO1 (stereo unspecified)	-	-	-	33.5
C(=N/Nc1nnc2c(n1)[nH]c1ccccc12)/c1c[nH]c2ccccc12	-	-	-	-
CCOC(=O)C1=C(c2ccccc2)OC(N)=C(C#N)C1c1cc(OC)c2c(c1)OCO2 (stereo unspecified)	-	-	-	-
Cc1ccc(N/C=C/C(=O)c2cccs2)cc1	-	-	-	81.4
COc1ccc(C(=O)N2CCNC(=O)C2CC(=O)Nc2cccc(Cl)c2Cl)cc1 (stereo unspecified)	-	-	-	-
NC(=O)c1ccc(NC(=O)CCCOc2ccccc2)cc1	-	-	-	-
N=C1c2ccccc2CN1CC(=O)c1ccc2c(c1)OCCO2	-	-	-	77.5
O=C(Nc1cc2ccccc2oc1=O)c1cccc(Cl)c1Cl	-	-	-	-
O=C(O)c1ccc(N/N=C/C2=C(N3CCOCC3)C(=C\c3ccccc3)/CC2)cc1	62.2	-	-	-
COc1ccc(C2=CC(c3ccccc3F)n3c(nc4ccccc43)N2)cc1 (stereo unspecified)	-	-	-	35
O=C(COc1cccc(Br)c1)N/N=C/C=C/c1ccccc1	-	-	-	-
N#Cc1c(-n2ncnc2-c2cccs2)sc2c1CCCCC2	-	-	-	64
CC(C)CC[n+]1ccccc1/C=C/c1ccc(N(C)C)cc1	-	-	-	91.3
CNc1nc(-c2ccc3c(c2)CCN3C(=O)C2CC2)c(C)s1	-	-	-	-
CCOc1ccccc1CNc1ncnc2c1nc1n2CCCCC1	-	-	-	41
SMILES	MITF inh	GPR151 activ	FBW7 act	TEAD-YAP block
COC(=O)c1ccc(C2Oc3c(OC)cccc3C3CC(c4cccc(OC)c4)=NN32)cc1 (stereo unspecified)	-	-	-	63
COc1cc(S(=O)(=O)NCc2ccccn2)ccc1Cl	-	-	-	37
COc1ccc(OC)c(NC(=O)c2sc3nc(-c4cccc([N+](=O)[O-])c4)cn3c2C)c1	-	-	-	-
CC(C)NC(=O)c1ccc(COCC(F)(F)F)cc1	-	-	-	-
COc1ccc(NC(=O)c2ccc(Br)cc2)c2cccnc12	-	-	-	-
O=C1C(=O)N(CCCN2CCOCC2)C(c2cccs2)/C1=C(/O)c1ccc(F)cc1 (stereo unspecified)	-	-	-	-
Cc1nc2c(-c3ccccc3)c(C)nn2c(C)c1CCC(=O)Nc1ccc2c(c1)OCCO2	-	-	-	-
O=C(c1cccc(Cl)c1)N1CCN(C2CCC(c3ccccc3)CC2)CC1 (stereo unspecified)	-	-	-	-
CCN(CC)C(=O)c1ccc2nc(NC(=O)c3ccc([N+](=O)[O-])cc3)sc2c1	-	-	-	84
O=S(=O)(Nc1cccc2cn[nH]c12)c1ccc(F)cc1	-	-	-	-
O=c1oc2ccc(Br)cc2cc1-c1nnc(Nc2ccccc2)s1	-	-	-	-
NC(=O)c1ccccc1Nc1cc(NC(=O)Cc2ccc([N+](=O)[O-])cc2)ncc1C(F)(F)F	-	-	-	96
CC1=C(C(=O)OCc2ccc3c(c2)OCO3)C(c2cc3c(cc2Br)OCO3)NC(=O)N1 (stereo unspecified)	-	-	-	-
S=c1[nH]nc(-c2ccccc2)n1-c1ccccc1	-	-	-	-
CCCC(=O)C1=C(c2ccc(OC)cc2)N(C(=O)CCC)n2c(C)nnc2S1	-	-	-	-
CCOC(=O)c1c(NC(=O)c2nn(C)cc2[N+](=O)[O-])sc2c1CCCC2	-	-	-	-
N#Cc1ccc(NC(=O)c2cc(-c3ccc(O)cc3)on2)cc1	-	-	2.3	-
CCOC(=O)N1CCN(C(=O)c2sc3nc(C)nc(N4CCCCC4)c3c2C)CC1	-	-	-	-
COc1cccc(/C=N/NC(=O)CCCCC(=O)N/N=C/c2cccc(OC)c2)c1	-	-	-	74
O=C1ON=C(c2ccccc2)/C1=C/c1c(OCc2ccc(Cl)cc2)ccc2ccccc12	-	-	-	-
CCc1ccccc1NC(=S)N(Cc1ccccc1)Cc1cccs1	-	-	-	-
CC(C)(C)c1csc(NC(=O)c2cc([N+](=O)[O-])cc([N+](=O)[O-])c2)n1	-	-	-	-
COc1ccc(N/C=C/C(=O)c2cc(OC)c(OC)c(OC)c2)cc1	-	-	-	42.0
COc1nc(Nc2ccc(Br)cc2)nc(N)c1[N+](=O)[O-]	-	-	-	-
CSc1ccccc1C(=O)Nc1nnc(-c2ccco2)o1	-	-	-	-
SMILES	MITF inh	GPR151 activ	FBW7 act	TEAD-YAP block
CCC(=O)N1CCN(c2ccc(NC(=O)c3ccco3)cc2Cl)CC1	-	-	-	-
Cc1cccc(-n2cc(-c3ccccc3)c3c(NCCc4ccc(Cl)cc4)ncnc32)c1	-	-	-	-
Cc1ccc(/C=C2\SC(=S)N(CCCC(=O)O)C2=O)cc1	-	-	-	91.6
Cc1ncn(-c2ccc(Nc3ncc(Br)c(-c4cnn(C)c4)n3)cc2)n1	-	-	-	69
CC1(C)CC(=O)N(CC(=O)O)c2ccccc2S1(=O)=O	-	-	-	-
CC1CCCN(c2ncnc3ccc([N+](=O)[O-])cc23)C1 (stereo unspecified)	-	-	-	35.1
COC(=O)c1ccc2c(=O)n(CCN3CCOCC3)c(SCc3ccccc3Cl)nc2c1	-	-	-	-
CC(C)(C)OC(=O)Nc1ccc(SCC(=O)O)cc1	-	-	-	83
COc1ccc(C(=O)NC(=S)Nc2ccc(NC(=O)c3ccco3)c(OC)c2)cc1	-	-	-	-
COc1ccc(S(=O)(=O)NCC2CCCN(C(=O)c3cscn3)C2)cc1 (stereo unspecified)	-	-	-	-
O=C(NCc1ccccc1)NC1(C(=O)N2CCN(c3ncccn3)CC2)CCCCC1	-	-	-	-

High-throughput results (PubChem BioAssay)
